Marburg entry inh – Marburg virus entry inhibition; Marburg virus pseudotyped entry inhibition, cell reporter; Potency, µM (series often up to 37.8 µM), hits mostly inhibitors; 1.8% of 300,000 active; calls by dose curve; tested in HEK293 cells
Lassa entry inh – inhibitors of Lassa virus binding or cell entry | Potency, µM (doses to about 37.9 µM), hits mostly inhibitors | Lassa virus pseudotype entry inhibition, cell reporter | 1.2% of 300,000 active; calls by dose curve; tested in HEK293 cells; also: nearly all actives have a fitted effect of over 50% in size
FMDV inh – antivirals against foot and mouth disease virus; Potency, µM (doses to about 57.9 µM), hits mostly inhibitors; 1.2% of 410,000 active; FMDV antiviral cell-based qHTS; calls by dose curve; tested in HEK293T cells; also: read-out not given here; nearly all actives have a fitted effect of over 45% in size
Vaccinia mCherry – vaccinia inhibition (mCherry reporter) | Vaccinia virus mCherry reporter infection, fluorescence | Potency, µM (series often up to 36.5 µM), most hits filed as inhibitors | 0.63% of 310,000 active | AID 720579; calls by dose curve; tested in A549 cells; also: nearly all actives have a fitted effect of over 35% in size
Vaccinia Venus – vaccinia inhibition (Venus reporter); Vaccinia virus Venus reporter expression, fluorescence; AID 720580; 0.46% of 330,000 active; Potency, µM (titrated, usually from 36.5 µM), most hits filed as inhibitors; calls by dose curve; tested in A549 cells; also: nearly all actives have a fitted effect of over 30% in size
Each line names hits and unclear results; the compound was inactive in the other large screens; ! = not confirmed by another sample. The list is not random: actives were taken first. Their share in the collection is about 3.2%.

COc1ccc(N2CCN(C(c3ccc4ncccc4c3)c3nnnn3C(C)C)CC2)cc1 (configuration not stated)	none (no result: Marburg entry inh, Lassa entry inh)
C[n+]1c(-c2ccccc2)cc2c(=Cc3ccccc3)c3ccccc3n21	Marburg entry inh inconclusive, Lassa entry inh 7.94µM, FMDV inh 3.55µM
CCCC(=O)N1CCN(c2ccc(NC(=S)NC(=O)c3cccc(C)c3)cc2)CC1	Marburg entry inh inconclusive, Lassa entry inh inconclusive, FMDV inh 16µM
Cc1ccc(N(CC2=NCCN2)c2cccc(O)c2)cc1	Marburg entry inh 23.1µM, Lassa entry inh inconclusive
CC(=O)NC1CC2CCCC(C1)N2Cc1ccc(C)cc1 (configuration not stated)	none (no result: Marburg entry inh, Lassa entry inh, Vaccinia mCherry, Vaccinia Venus)
CC(=O)[C@@]1(O)CC[C@H]2[C@@H]3CCC4=CC(=O)CC[C@]4(C)[C@H]3CC[C@@]21C	Lassa entry inh 20.6µM!, FMDV inh inconclusive
c1ccc2c(c1)c1cccc3ccc4cccc2c4c31	none (no result: Marburg entry inh, Lassa entry inh)
CCOC(=O)[C@]12Cc3cc(N(C)C)ccc3[C@H]1N(Cc1ccccc1)C(=O)c1ccccc12	none (no result: Marburg entry inh, Lassa entry inh)
Cc1c([N+](=O)[O-])cnc(Sc2ccccc2)c1[N+](=O)[O-]	FMDV inh 22.4µM (no result: Marburg entry inh, Lassa entry inh, Vaccinia mCherry, Vaccinia Venus)
O=P(c1ccccc1)(c1ccccc1)c1ccccc1C(Br)Br	none (no result: Marburg entry inh, Lassa entry inh)
Cn1cnnc1Sc1nc([N+](=O)[O-])nn1C	none (no result: Marburg entry inh, Lassa entry inh, Vaccinia mCherry, Vaccinia Venus)
CC(=NNC(=S)N1CCN(c2ccccn2)CC1)c1ccccn1	Marburg entry inh inconclusive
CN1CCN(c2nc3cc(C(F)(F)F)ccc3n3cccc23)CC1	Marburg entry inh 8.91µM, Lassa entry inh inconclusive, Vaccinia mCherry inconclusive
COc1cc(C2CC(=O)N(Cc3ccc(F)cc3)c3ccccc3S2)cc(OC)c1OC (configuration not stated)	Marburg entry inh inconclusive, FMDV inh 14µM (no result: Lassa entry inh)
C#CCN1C(=O)CC[C@@]23C1=NC(C(=O)OC)=C(C(=O)OC)[C@@H]2N(Cc1ccccc1)c1ccccc13	none (no result: Lassa entry inh, FMDV inh, Vaccinia mCherry, Vaccinia Venus)
Cc1ccccc1CCN(C(=O)c1csnn1)C(C(=O)NC1CCCC1)c1ccncc1 (configuration not stated)	Lassa entry inh inconclusive
COc1ccc(OC)c(Nc2nc(NCc3ccco3)c3ccccc3n2)c1	Marburg entry inh 13µM, FMDV inh inconclusive
Cc1cc(NC(=O)COC(=O)c2c(C)nn(-c3ccccc3)c2C)no1	Marburg entry inh inconclusive, Lassa entry inh 18.3µM (no result: Vaccinia mCherry, Vaccinia Venus)
COc1ccccc1NC(=O)C1=C(C)Nc2nc(SCc3ccccc3)nn2C1c1cccc(O)c1 (configuration not stated)	Lassa entry inh inconclusive
CCC[n+]1c(/C=C/c2c(OC)cc(OC)cc2OC)ccc2ccccc21	Vaccinia mCherry 10µM (no result: Marburg entry inh, Lassa entry inh, FMDV inh)
CC(=O)OCC1O[C@@H](O[C@@H]2C[C@H]3C(C)(C)[C@H](OC(C)=O)CC[C@]3(C)[C@H]3CC[C@]45C[C@]4(CC[C@H]5[C@@H](C)C[C@@H](O)[C@H](O)C(C)(C)O)[C@@]32C)[C@H](O)[C@@H](O)[C@@H]1O (some centres not stated)	Marburg entry inh inconclusive, Lassa entry inh 14.6µM (no result: FMDV inh, Vaccinia mCherry, Vaccinia Venus)
CCOC(=O)c1c(C)[nH]c(C(=O)N/N=C/c2ccc(OC)c(OC)c2)c1C	none (no result: Marburg entry inh, Lassa entry inh, Vaccinia mCherry, Vaccinia Venus)
O=C(CN1C(=O)CCC1=O)Nc1cccc2c1C(=O)NC2=O	none (no result: Marburg entry inh, Lassa entry inh)
COC(=O)N/N=C/c1c(C)nn(-c2cccc(Cl)c2)c1Cl	none
O=c1c2ccccc2[se]n1-c1ccccc1	Marburg entry inh 18.3µM, Lassa entry inh 14.6µM
Clc1ccc(/C=C/c2ccncc2)cc1Cl	Vaccinia mCherry 4.5µM, Vaccinia Venus inconclusive (no result: Marburg entry inh, Lassa entry inh, FMDV inh)
S=C(c1ccc(Cl)cc1)N1CCN(Cc2ccccc2)CC1	Vaccinia mCherry inconclusive
C=CCOc1ccc(/C=N\NC(N)=S)cc1	none (no result: Marburg entry inh, Lassa entry inh, Vaccinia mCherry, Vaccinia Venus)
Cc1ccnc(NC(=O)Nc2cccc(F)c2)c1	Marburg entry inh inconclusive, Lassa entry inh 6.5µM (no result: Vaccinia mCherry, Vaccinia Venus)
COc1ccc(/C=N/NC(=O)c2cccnc2)cc1COc1ccc(NC(C)=O)cc1	Marburg entry inh inconclusive
CC(=O)Nc1ccc(NC(=O)C(C)OC(=O)c2c(C)nn(-c3ccccc3)c2Cl)cc1 (configuration not stated)	Lassa entry inh 3.5µM
CCCNc1nc(Nc2ccc(C)cc2)nc(N2CCCC2)n1	Marburg entry inh 15µM (no result: Vaccinia mCherry, Vaccinia Venus)
CC1COC2=C1C(=O)C(=O)c1c2ccc2c1CCCC2(C)C (configuration not stated)	none (no result: Marburg entry inh, Lassa entry inh)
COc1ccc(C(C(=O)NC(C)(C)C)N(CCO)C(=O)CCC(=O)Nc2cc(C)on2)cc1 (configuration not stated)	Lassa entry inh inconclusive
COc1cc(NC(=O)c2cc3ccccc3cc2O)c(OC)cc1Cl	FMDV inh 12.6µM (no result: Marburg entry inh, Lassa entry inh, Vaccinia mCherry, Vaccinia Venus)
O=C(/C=C/c1ccco1)Nc1nc(-c2ccccc2)cs1	Marburg entry inh inconclusive, Lassa entry inh inconclusive
Cc1cccc(OCC(O)Cn2c(=N)n(CCN3CCCCC3)c3ccccc32)c1 (configuration not stated)	Marburg entry inh 0.52µM, Lassa entry inh inconclusive, FMDV inh inconclusive, Vaccinia mCherry inconclusive, Vaccinia Venus inconclusive
Cc1nn(-c2ccccc2)c(Cl)c1C(=O)OC(C)C(=O)Nc1ccc2c(c1)OCO2 (configuration not stated)	none
CCOC(=O)c1c(NC(=O)CCl)sc(CN(C)C)c1-c1ccccc1	Marburg entry inh inconclusive, FMDV inh 35µM
COc1ccccc1C(=O)NCCOc1ccc(C(C)(C)C)cc1	none (no result: Marburg entry inh, Lassa entry inh, Vaccinia mCherry, Vaccinia Venus)
CCC(=O)/C=C1/Sc2ccccc2N1CC	Vaccinia Venus inconclusive (no result: Vaccinia mCherry)
CCOc1ccc(N(CC(=O)NC2CC3CCC2C3)S(=O)(=O)c2ccc(C)cc2)cc1 (configuration not stated)	none (no result: Marburg entry inh, Lassa entry inh, Vaccinia mCherry, Vaccinia Venus)
C=CCCN(Cc1ccc(C)cc1)S(=O)(=O)C=C	none (no result: Marburg entry inh, FMDV inh, Vaccinia mCherry, Vaccinia Venus)
Cc1cnc(-n2ncc(C(=O)NCCc3cccnc3)c2C)nc1-c1cccs1	Vaccinia mCherry inconclusive (no result: Marburg entry inh, Lassa entry inh)
CC(C)(C)c1cc(C(=O)CCN2CCOCC2)cc(C(C)(C)C)c1O	Vaccinia mCherry 11µM, Vaccinia Venus inconclusive
Fc1ccc(Nc2nc3nonc3nc2Nc2cccc(C(F)(F)F)c2)cc1	Marburg entry inh 2.24µM, Lassa entry inh inconclusive, FMDV inh inconclusive, Vaccinia mCherry inconclusive, Vaccinia Venus inconclusive
Cc1sc2cc3c(c(C(=O)c4ccccc4)[n+]2c1C)-c1cccc2cccc-3c12	Marburg entry inh 4.47µM, Lassa entry inh inconclusive, FMDV inh 14.1µM
N#Cc1ccc(/C=C2\C=Cc3ccccc32)cc1	none (no result: Marburg entry inh, Lassa entry inh, FMDV inh)
CNc1ccc(/C=C2\C=Cc3ccccc32)cc1Cl	none (no result: Marburg entry inh, Lassa entry inh, FMDV inh)
Nc1nc(NCc2ccc(Cl)c(Cl)c2)c2[nH]cnc2n1	none (no result: Marburg entry inh, Lassa entry inh, FMDV inh)
